Source: PubChem BioAssay (National Center for Advancing Translational Sciences (NCATS))
TDP1 cell CPT = growth inhibition of DT40 Tdp1-/-;hTDP1 cells with camptothecin (screen for TDP1 inhibitors); chicken DT40 Tdp1-/-;hTDP1 cells + 20 nM CPT, ATP luminescence, 48 h; Potency, µM (titrated, usually from 46.2 µM), for inactives: at the highest dose activity change, negative = growth inhibition, most hits filed as inhibitors; 420,000 compounds, 12% hits; note: potency is the fitted concentration of half-maximal effect; nearly all actives have a fitted effect of over 55% in size
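Chicken DT40 Tdp1-/- cells stably complemented with human TDP1 were seeded at 400 cells/well in medium containing 20 nM camptothecin, exposed to pin-transferred compounds, and grown at 37 °C for at least 48 hr. Viability was read as ATP luminescence.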
DT40 TDP1 no CPT = qHTS for Inhibitors of human tyrosyl-DNA phosphodiesterase 1 (TDP1): qHTS in cells in absence of CPT; DT40 Tdp1-/- hTDP1 cells, no CPT, ATP luminescence, 48 h; Potency, µM (top dose mostly 46.2 µM), for inactives: at the top dose activity change, negative = growth inhibition, usual class: inhibitors; AID 686978, 2013; 420,000 compounds, 15% hits; note: potency is the fitted concentration of half-maximal effect; nearly all actives have a fitted effect of over 55% in size
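Camptothecin absent (DMSO only). Human TDP1-complemented DT40 knockout cells, 400 cells/well, 37 °C for minimum 48 hr; ATP measured via CellTiter-Glo, 30 min dark incubation, luminescence.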
IL-1B inflam inh = inhibitors of inflammasome signaling (IL-1 beta secretion); THP-1 LPS/ATP IL-1B secretion, AlphaLISA, 16 h; active compounds read low; activity change, % at 57.5 µM; 360,000 compounds, 4.7% hits; AID 743279; in the data active = activity change below about -50%; inconclusive = mostly about -30% to -49%
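Secreted IL-1B measured by AlphaLISA bead assay after 16 h compound exposure of THP-1 cells; compounds (final up to 57.5 uM) added 1 h before LPS (250 ng/mL) and ATP (1.25 mM) stimulation; lower signal means less secretion.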
HT1080 IDH1KD tx = HT-1080 IDH1 knockdown cell toxicity (counter line) | HT-1080 IDH1 knockdown viability, ATP luminescence, 48 h | Potency, µM (titrated, usually from 46.1 µM), for inactives: at the highest dose activity, negative = toxicity, usual class: cytotoxic | 360,000 compounds, 2% hits | AID 686971;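 note: potency is the fitted concentration of half-maximal effect; 0% = DMSO wells and -100% = cell-free medium wells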
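CellTiter-Glo luminescence after 48 h compound exposure at 37 degrees C of IDH1-knockdown HT-1080 cells in 5% FBS RPMI. %Activity scaled between DMSO wells and cell-free media wells, with curves fitted and assigned curve classes.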
HT1080-NT tox = kills 2HG-producing HT-1080-NT fibrosarcoma cells | HT-1080-NT fibrosarcoma viability, CellTiter-Glo ATP luminescence, 48 h | Potency, µM (top dose mostly 46.1 µM), for inactives: at the top dose activity, negative = less viability, usual class: cytotoxic | 360,000 compounds, 1.6% hits;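 note: NT is the 2HG producing partner of a matched IDH1 knockdown line; potency is the fitted concentration of half-maximal effect; 0% = DMSO-treated cells and -100% = media-only wells without cells; nearly all actives have a fitted effect of over 55% in size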
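750 cells/well, RPMI + 5% FBS; 2 h settle, compound pin-transfer, 48 h at 37 degrees C. CellTiter-Glo 10 min RT, luminescence. Normalized to DMSO and media-only wells.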
* = called active by the depositor; u = inconclusive; x = no result shown; ! = not active in a repeat; [ ] = remark or other dose. Sampled rows, rich in hits. Any-hit rate of the full collection: about 19%. Unless noted, calls come from the whole dose curve; as a rule, active = well fitted curve in the direction sought with a large enough effect; inconclusive = small, poorly fitted or top-dose-only effect, or another doubt; inactive = no such curve, though single readings can be large; an effect the other way counts as inactive or inconclusive. Unless noted, % is set by controls: 0 for no effect and ±100 for the full control effect.

SMILES	TDP1 cell CPT	DT40 TDP1 no CPT	IL-1B inflam inh	HT1080 IDH1KD tx	HT1080-NT tox
COC(=O)c1ccc(C)c(NC(=O)CSc2nnc3ccccn23)c1	-9%	10%	-7	4%	3%[9.24 µM]
CNc1snc(C)c1C(=O)OCC(=O)N(C)Cc1ccccc1	15µM*	18µM*	30	0%	4%
CN(CCCCOc1ccc(F)cc1)Cc1ccccc1	-15%	-2%	-28	0%	1%
Fc1cccc(Cl)c1CNc1n[nH]c(-c2ccco2)n1	u	-29%	x	x	x
COC(=O)c1ccccc1NC(=O)c1nc(S(=O)(=O)Cc2ccccc2)ncc1Cl	2.9µM*	1.3µM*	-16	-10%	0%
CCN1CCc2c(sc(N)c2C#N)C1	u	23µM*	14	9%	7%
CCCCCCCCCCOC(=O)Cn1c(COc2ccc(OC)cc2)[n+](C)c2ccccc21	2.6µM*	2.6µM*	-108*!	13µM*	21µM*
Nc1ccc2c(c1)OC1(CCCCC1)O2	u	16µM*	9	16%	0%
COc1ccc(N2CCN(C(=O)CN3C(=O)NC4(CCCc5ccccc54)C3=O)CC2)cc1 (centres undefined)	-8%	16µM*	-4	-14%	-4%
CCc1ccc(-c2nc(CSCC(=O)NCc3ccco3)c(C)o2)cc1	u	u	-7	-20%	u
CCc1nnc(NC(=O)c2cc([N+](=O)[O-])ccc2N2CCOCC2)s1	21%	3%	-4	10%	9%
Cc1nn(-c2nc3ccccc3[nH]2)c(N)c1-c1ccc(Cl)cc1	u	16µM*	-27	-25%	-11%
O=C(Nc1cccc(F)c1)N1CC2(CCN(C(=O)c3ccco3)CC2)C1	-8%	-7%	x	x	x
O=c1[nH]c(NCCCO)nc2c1C1(CCCC1)Cc1ccccc1-2	u	u	u	u	-28%
N#CC(C(=O)NCCc1ccccc1)c1nc2ccccc2nc1N1CCOCC1 (centres undefined)	16µM*	u	-8	11%	19%
Cc1oc(-c2cccs2)nc1CN1CC[C@@](O)(c2ccccc2)[C@H]2CCCC[C@@H]21	u	u	-74*	-29%	-29%
CCN(C(=O)COC(=O)c1cnc(C)cn1)c1c(N)n(Cc2ccccc2)c(=O)[nH]c1=O	-1%	15%	-2	9%	3%
CN(c1nc2nonc2nc1NC1CC1)C1CCOC1 (centres undefined)	5%	-14%	19	-6%	20%
Cc1ccc(CN2C(=O)C(CC(C)C)Nc3ncnc(N4CCN(c5ccccn5)CC4)c32)cc1 (centres undefined)	u	18µM*	-56*	u	u
CCC(C(=O)Nc1sc(C(N)=O)c(C)c1C(=O)OC)c1ccccc1 (centres undefined)	-5%	-23%	57	u	u
COc1ccc(S(=O)(=O)NCCC(=O)N2CCCC2)cc1N(C)S(C)(=O)=O	-9%	-10%	-9	13%	11%
CCCCn1nc(NC(=O)c2cccs2)c2cc3cc(OC)ccc3nc21	18µM*	23µM*	4	u	u
COc1ccc(NC(=O)CCc2c(C)nc3nc(CNC(=O)OC(C)(C)C)nn3c2C)cc1OC	-2%	-21%	x	x	x
COc1ccccc1C(C)NC(=O)c1cc(=O)[nH]c2ccccc12 (centres undefined)	-11%	-7%	-18	16%	-7%
O=C(NCc1cccc(Cl)c1)c1ccc(-c2ccc(F)c(F)c2)c2ccoc12	u	u	0	-20%	-14%
